This excerpt belongs to a sample that is enriched for hits.
RBX1-CUL1 inh: inhibitors of human ROC1-CUL1 ubiquitin ligase activity; P62877+Q13616; in vitro K48 di-Ub FRET, acceptor:donor ratio, 45 min; inhibition, % at 10 µM; actives 0.6% (n = 140,000); AID 1347404; in the data active = inhibition above about 25%
* = called active by the depositor.

SMILES	RBX1-CUL1 inh
O=C1NC(=Nc2ccc(F)cc2)S/C1=C\c1ccc(O)c(Br)c1	2
COc1ccc(-c2[nH]ncc2CN(C)C(C)c2ccncn2)c(OC)c1 (centres undefined)	4
Cc1cc(=O)[nH]c(SCC(=O)Nc2cc(Cl)ccc2Oc2ccccc2)n1	11
CCN=C1CC=CC=C(C(=O)/C=C/c2ccc3c(c2)OCO3)C1=O	4
Cn1c(SCc2ccc(C(=O)NCCCO)cc2)nc2sc3c(c2c1=O)CCCC3	4
Cc1ccc(NC(=S)Nc2ccc3nsnc3c2)cc1	66*
CC(C)c1ccccc1N1CCN(C(=O)Nc2ccccc2)CC1	4
CC(C)c1cc2cccc[n+]2s1	3
COc1ccc2[nH]c3c(c2c1)CCNC3c1ccccc1Cl (centres undefined)	-1
N#Cc1ccccc1CSc1nnc(-c2cccs2)n1-c1ccccc1	3
COc1ccc(C(=O)N2CCN(Cc3ccccc3)CC2)cc1OC	-1
CCOc1ccc(Br)cc1CNc1ccc(C)c(Cl)c1	0
CCOc1ccccc1C(c1c(C)[nH]n(-c2ccccc2)c1=O)c1c(C)[nH]n(-c2ccccc2)c1=O	46*
CCc1ccc(CNCc2cccnc2N2CCCC(O)C2)cc1 (centres undefined)	-10
Oc1ccc(NCc2ccccc2OCc2ccc(Cl)cc2)cc1	7
Cc1ccc(CSc2nnc(N3C(=O)C(=O)C(C(=O)c4cc5ccccc5o4)C3c3ccc(OCc4ccccc4)cc3)s2)cc1 (centres undefined)	47*
CC(C)CCNCc1ccc(-c2cccc(C(=O)O)c2)o1	3
CCN=C1CC=CC=C(c2ccc3ccccc3n2)C1=O	-4
c1ccc2cc(N3CCCCC3)ncc2c1	65*
CC(=O)c1cccc(NC(=O)c2ccc(Cl)c(S(=O)(=O)N3CCOCC3)c2)c1	34*
O=C1C=CC(Br)=CC(C(=O)/C=C/c2ccc(Cl)cc2)C1=O (centres undefined)	1
Cc1ccc(-c2[nH]nc3c2C(c2ccc(O)c(O)c2)C(C#N)C(=N)O3)cc1 (centres undefined)	35*
COc1cc(/C=C2\C(=O)NN(c3ccccc3)C2=O)cc(Br)c1OCCCOc1cccc(C)c1	45*
COc1cccc(CN2CCCC3(CCN(Cc4cnc(C)nc4)C3)C2)c1OC (centres undefined)	-4
CCCCCCCCCCCCCCCC[n+]1ccc(/C=C/c2ccc(N(C)C)cc2)cc1	29*
SMILES	RBX1-CUL1 inh
CC(=O)Oc1ccc2occ(C(=O)c3ccccc3)c2c1	-10
Cc1ccc(Nc2nc(Cl)nc(N3CCOCC3)n2)cc1Cl	-6
CCOc1cc(CNc2ccc(O)cc2)cc(Cl)c1OCc1ccccc1	10
CCC(C)(C)C1CCc2c(sc(NC(=O)C3CC3)c2C#N)C1 (centres undefined)	-10
OCc1ccccc1C#Cc1ccccc1	1
Cc1ccc(C2C(C#N)C(=N)SC(=N)C2C#N)o1 (centres undefined)	40*
CCOc1ccc2nc(N)sc2c1	-3
CCOC(=O)c1c(C)nc2c(c1C)C(=O)c1ccccc1-2	1
CC1=NN(c2ccccc2)C(=O)C1C=Nc1ccccc1-c1nnc(SCc2ccccc2)[nH]c1=O (centres undefined)	37*
COC(=O)c1cc(NC(=O)CSc2nnc(COc3ccc(C)cc3)o2)ccc1Cl	-1
NCCNc1nc(-c2cccc(Br)c2)nnc1-c1ccccc1	54*
Cc1cc(C=C2C(=O)c3ccccc3C2=O)ccc1N1CCCC1	11
Cc1ccc(N2C(=O)CC(Nc3ccc(F)cc3)C2=O)c(Br)c1 (centres undefined)	-12
Cc1ccc(S(=O)(=O)NC2(C(F)(F)F)C(=O)N=C3C2C(=O)NC(=O)N3c2ccccc2)cc1 (centres undefined)	1
Cc1ccc(/C=C2\SC(=S)N(CC(=O)NNc3ccccc3)C2=O)cc1	0
O=C1c2cccc3c4ccccc4n(c23)C(=O)C1(Cl)Cl	-2
Cc1ccc(N=Cc2cc3c(cc2O)OC(=N)C(C#N)C3c2cccc(F)c2)c(C)c1 (centres undefined)	3
COC(=O)c1cc(CNC(=O)C23CC4CC(CC(C4)C2)C3)cc(NC(=O)Cc2ccsc2)c1	-4
CCCC(C(=O)O)N1C(=O)/C(=C/C(C)=C/c2ccccc2)SC1=S (centres undefined)	29*
CCn1c(COc2ccc(OC)cc2)nnc1SCC(=O)Nc1cccc(C)c1	0
COCc1c(C(=O)O)nnn1-c1ccc(Cl)cc1	3
CN(c1ccccc1)c1cccc(Br)n1	7
COc1ccc(NC(=O)c2sc3nc(-c4ccc(OC)cc4)cc(-c4ccc(OC)cc4)c3c2N)cc1	5
CC(=O)Nc1sc2c(c1C(=O)c1ccccc1)CCCC2	-2
Cc1ccc(NC(=O)/C=C/c2ccc(C)o2)c(Br)c1	63*
SMILES	RBX1-CUL1 inh
CCOc1cc(CN2CCC(C3(Cc4cccc(OC)c4)NC(=O)N(C)C3=O)CC2)ccc1O (centres undefined)	3
Cc1cccc2c1N=C(CSc1ccccc1NC(=O)C(C)(C)C)CC2=O	-6
Cc1ccccc1N=C/C=C1\N(C)c2ccccc2C1(C)C	-4
Cc1ccc(C)c(OCC(O)CN2CCN(C)CC2)c1 (centres undefined)	-9
O=C(N/N=C/c1cc([N+](=O)[O-])ccc1O)c1cnccn1	-7
Cc1ccc(C(=O)C2C(=O)C(=O)N(CCN(C)C)C2c2ccc(OCC(N)=O)cc2)o1 (centres undefined)	1
Cc1cc(C)c2c(n1)sc1c(Sc3nnc(-c4ccncc4)n3-c3ccccc3)ncnc12	-10
COC(=O)c1cccc(-n2c(C)cc(/C=C3\SC(=O)N(Cc4ccc(F)cc4)C3=O)c2C)c1	-2
O=c1cc(C(F)(F)F)nc(N2CCN(Cc3ccccc3)CC2)[nH]1	5
CC1=CC(C)=C2C=CC(=O)C(=O)C2O1 (centres undefined)	99*
O=C1NN(c2ccccc2)C(=O)/C1=C/c1cccc(OCCCOc2ccc(Cl)cc2)c1	5
N#CC1=c2s/c(=C\c3ccc(-c4ccccc4)o3)c(=O)n2C(=N)C(C#N)C1c1ccc(-c2ccccc2)o1 (centres undefined)	56*
O=C1C2C(c3ccc(Br)cc3)OC3(C(=O)c4ccccc4C3=O)C2C(=O)N1c1ccc(Oc2ccc(Cl)cc2)cc1 (centres undefined)	0
CC(NC(=O)c1cc([N+](=O)[O-])cc2c1-c1c(cc([N+](=O)[O-])cc1[N+](=O)[O-])C2=C(C#N)C#N)c1ccccc1 (centres undefined)	39*
CCOC(=O)c1c(C)sc(-c2c(-c3ccc(OC)c(F)c3)[nH]c3[nH]c(=O)[nH]c(=O)c23)c1O	4
COc1ccc(NC2CCCN(C(=O)CCc3c(C)noc3C)C2)cc1 (centres undefined)	-7
COC(=O)c1ccc(NC(=O)CN2CCN(c3ccccc3F)CC2)cc1	8
CC(NC(=O)c1cc(F)c(F)cc1Cl)C12CC3CC(CC(C3)C1)C2 (centres undefined)	1
Clc1ccc(CNc2ccc(N3CCN(Cc4ccccc4)CC3)cc2)cc1	2
COc1cc(-c2[nH]nc3c2C(c2cccnc2)C(C#N)C(=N)O3)cc(OC)c1OC (centres undefined)	1
CCc1ccc([C@@H]2C[C@H]3CN(C)C(=O)[C@]34CCCN24)cc1	-7
CC1(C)CC(=O)C(C(c2ccccc2OC(=O)c2ccccc2)C2C(=O)CC(C)(C)CC2=O)C(=O)C1	-11
O=C1C(=O)N(c2nnc(SCc3ccccc3F)s2)C(c2ccc(F)cc2)C1C(=O)c1cc2ccccc2o1 (centres undefined)	3

Compound activity deposited in PubChem by Pan Lab, Icahn School of Medicine at Mount Sinai.
